hgDAF-12 ag: agonists of H. glycines DAF-12 nuclear receptor. HEK293 GAL4-hgDAF12 UAS-luciferase reporter, agonist luminescence; normalized to butyrate control. actives 1.8% (n = 370,000). activation, % at 6.8 µM;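 active means activation above a cutoff set at the mean of all screened compounds plus 3 SD, cut at about 10% in these data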;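 further: 0% = DMSO wells and 100% = sodium butyrate wells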
DAX1 inh-1: inhibits human nuclear receptor DAX1. actives 0.99% (n = 340,000). inhibition, % at 6.75 µM. HEK293 Gal4-DAX1 luciferase reporter, luminescence. P51843;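 active means inhibition above the mean over all tested compounds plus 3 SD, cut at about 4.2% in these data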;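 further: 0% = DAX1-transfected cells with DMSO and 100% = empty-vector control cells with DMSO; inhibition shows as a rise in luminescence from relieved DAX1 repression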
ssDAF-12 act: activators of S. stercoralis DAF-12 nuclear receptor; HEK293 ssDAF-12/GRIP1 lit1-tk-luc reporter, luminescence; % of 3 µM dafachronic acid response; activation, % at 6.8 µM; actives 1% (n = 370,000);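 active means activation above the mean over all tested compounds plus 3 SD, cut at about 0.9% in these data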;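 further: 0% = DMSO-only wells and 100% = 3 µM delta7-dafachronic acid wells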
hcDAF12 agonist: activates DAF-12 receptor from parasite H. contortus; HEK293 hcDAF-12 lit1-tk-luc reporter, luminescence; 0% DMSO, 100% Δ7-dafachronic acid; activation, % at 6.8 µM; actives 1.4% (n = 370,000);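 active means activation above the mean of all tested compounds plus 3 SD, cut at about 5.5% in these data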;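 further: 100% = response to 3 µM Δ7-dafachronic acid high control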
DAX1 inh-2: inhibitors of DAX1 repression of SF-1 activated StAR promoter | HEK293T StAR-luciferase reporter, SF-1/DAX-1 repression relief | inhibition, % at 6.8 µM | actives 1.1% (n = 370,000) | AID 652010;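 active means inhibition above the mean over all tested compounds plus 3 SD, cut at about 3.6% in these data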;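 further: 0% = DAX-1 cells with DMSO and 100% = cells lacking DAX-1 with DMSO; higher inhibition means more luminescence from relief of DAX-1 repression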
LXR ag: activates human LXR-beta, counter-screen for hcDAF-12 agonists. shares compounds with hcDAF12 agonist. HEK293 Gal4-LXR tk-luc reporter, luminescence, 24 h; normalized: DMSO 0%, positive control 100%. activation, % at 6.8 µM. 3,400 tested, under 10 active;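 active means mean percent activation of the reporter above a cutoff set as the average over tested compounds plus their standard deviation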
Target sequence (P55055 whole entry, looked up, the tested form may be a part): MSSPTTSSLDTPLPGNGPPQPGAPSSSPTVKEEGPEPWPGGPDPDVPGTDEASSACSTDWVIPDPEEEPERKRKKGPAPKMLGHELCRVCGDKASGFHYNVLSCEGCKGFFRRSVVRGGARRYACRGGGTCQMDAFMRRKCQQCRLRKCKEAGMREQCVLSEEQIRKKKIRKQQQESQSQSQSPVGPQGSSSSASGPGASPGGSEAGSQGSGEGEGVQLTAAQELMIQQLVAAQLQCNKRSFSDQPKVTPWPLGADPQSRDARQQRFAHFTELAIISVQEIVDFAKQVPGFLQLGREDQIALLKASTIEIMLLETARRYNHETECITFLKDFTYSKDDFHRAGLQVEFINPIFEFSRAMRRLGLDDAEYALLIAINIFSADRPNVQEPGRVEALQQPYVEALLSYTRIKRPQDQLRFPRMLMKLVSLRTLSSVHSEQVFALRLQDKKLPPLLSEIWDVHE
hcDAF12 conf: confirmation of H. contortus DAF-12 agonists | shares compounds with hcDAF12 agonist | HEK293 hcDAF-12 lit1-tk-luc reporter, luminescence; % of Δ7-dafachronic acid response | activation, % at 6.8 µM | actives 61% (n = 3,400) | AID 743032;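 active means mean activation across triplicate tests above the threshold derived from the earlier primary screen, cut at about 5.5% in these data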;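 further: 0% = DMSO only wells and 100% = 3 µM Δ7-dafachronic acid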
hgDAF12 conf: hgDAF-12 agonism, confirmation assay | shares compounds with hgDAF-12 ag | HEK293 GAL4-hgDAF12 luciferase reporter, agonist mode; percent of butyrate response | activation, % at 6.8 µM | actives 80% (n = 3,300) | AID 743050;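 active means mean activation over triplicate wells above the hit cutoff derived from the earlier primary screen, cut at about 11% in these data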;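 further: 0% = DMSO low control and 100% = 2 mM sodium butyrate high control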
LXR ag 2: activates human LXR-beta, counter-screen for DAF-12 agonists | shares compounds with hgDAF-12 ag | HEK293 Gal4-LXR luciferase reporter, 24 h | activation, % at 6.8 µM | 3,300 tested, under 10 active | AID 743051;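 active means mean activation of the triplicate above a set limit carried over from the primary screen, none filed active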
An asterisk follows results filed as active; / = no result shown. In the library only some 4.1% were active in any assay of this set; here they are far more common.

SMILES	hgDAF-12 ag	DAX1 inh-1	ssDAF-12 act	hcDAF12 agonist	DAX1 inh-2	LXR ag	hcDAF12 conf	hgDAF12 conf	LXR ag 2
CCOc1ccc(C(=O)/C=C/c2ccc(SC)cc2)cc1	-3	0	-2	-1	-1	/	/	/	/
COC(=O)C1CN(Cc2ccc(Cl)cc2)CCS(=O)(=O)N1Cc1cn(Cc2ccc(C)cc2)nn1 (stereo not drawn)	1	/	-1	-4	0	/	/	/	/
Cc1cccc(-n2ncc3c(N4CCC(C)CC4)ncnc32)c1	24*	3	0	6.6*	7.6*	2	6.2*	13*	1
O=C(CSC1=NS(=O)(=O)c2cc(F)ccc2N1)NCc1ccc(F)cc1	0	0	-1	0	1	/	/	/	/
O=C(NCc1cccs1)O[C@H]1CC[C@@]23CCCN2C(=O)CCC[C@H]3C1	-5	/	-1	1	/	/	/	/	/
CCn1c(SCC(=O)NN=Cc2c(C)nn(-c3ccccc3)c2C)nnc1-c1ccc(OC)c(OC)c1	0	/	-2	-1	-2	/	/	/	/
O=C(Nc1ncc(Cc2ccccc2)s1)c1cccs1	15*	1	1	8.4*	3	2	8.0*	20*	1
O=C(O)c1ccc(-n2c(-c3cc(-c4ccco4)[nH]n3)n[nH]c2=S)cc1	0	-1	-1	-1	0	/	/	/	/
O=C(Nc1nc2c(s1)CCCC2)c1ccc(Br)o1	16*	0	1.3*	13*	2	2	10*	18*	1
CC(C)C(=O)Nc1nc2cc3c(cc2s1)OCO3	10	1	-1	2	1	/	/	/	/
COc1ccc2cc(-c3ccccc3)ncc2c1	16*	2	1.8*	13*	3	2	14*	20*	1
CCOC(=O)CN1C(=O)S/C(=C/c2ccc(C)o2)C1=O	4	0	-1	-2	1	/	/	/	/
COc1ccccc1NC(=O)c1cc2ccccc2o1	14*	3	1.9*	16*	2	1	15*	22*	1
N#Cc1ccc(OCC(=O)OCC(=O)Nc2ccc(N3CCOCC3)cc2)cc1	0	1	-1	0	2	/	/	/	/
N#Cc1ccc(C(=O)Nc2ccc3ccccc3c2)cc1	20*	-1	1	7.9*	1	1	5	22*	1
CC(C)N1CCCCC(NC(=O)c2c(F)cccc2F)C1=O (stereo not drawn)	0	/	-1	1	1	/	/	/	/
Cc1ccccc1-c1cc(-c2ccccc2O)n[nH]1	16*	5.6*	1.4*	11*	4	1	8.1*	18*	1
O=C(N/N=C/c1cccc2ccccc12)c1cccs1	17*	4.5*	1	8.2*	3	1	7.3*	16*	1
CNC(=O)COc1ccc(C=O)cc1OC	-1	0	0	2	0	/	/	/	/
O=C(CSc1cn(Cc2ccccc2)c2ccccc12)Nc1nccs1	24*	2	1.1*	9.7*	8.9*	1	8.9*	18*	1
Cc1cc(C(=O)Nc2ccc(C)c(S(=O)(=O)N3CCOCC3)c2)c(C)o1	0	-1	-2	-1	-1	/	/	/	/
CCCn1nc(NC(C)=O)c2cc3cccc(C)c3nc21	-2	0	-1	-2	0	/	/	/	/
OC(c1ccc(F)c(F)c1)c1nc(-c2ccc3c(c2)OCO3)cs1 (stereo not drawn)	4	/	-2	0	0	/	/	/	/
O=C(/C=C/c1ccccc1)c1c[nH]c2ccccc12	20*	4.3*	3.8*	12*	3	2	8.3*	19*	1
Brc1ccc(Nc2nc(-c3cccnc3)cs2)cc1	23*	3	1	8.0*	2	1	11*	13*	0
SMILES	hgDAF-12 ag	DAX1 inh-1	ssDAF-12 act	hcDAF12 agonist	DAX1 inh-2	LXR ag	hcDAF12 conf	hgDAF12 conf	LXR ag 2
CC(C)CN1C(=O)[C@]2(CC(=O)N(C)C2c2ccccc2)c2cc(-n3cc(CCc4ccccc4)nn3)ccc21 (stereo partly drawn)	5	/	-1	-2	-1	/	/	/	/
Fc1cc(F)c(CSc2nnc(-c3cccnc3)n2Cc2ccccc2)cc1F	-1	/	-1	-2	0	/	/	/	/
Clc1ccc(Br)c(-c2nc3ccccc3[nH]2)c1	2	-1	-1	-1	-1	/	/	/	/
COc1cc(SC)ccc1C(=O)Nc1ccc2c(c1)CCC2	22*	4	4.0*	17*	2	1	14*	22*	1
COc1cccc(N=c2oc3ccccc3cc2-c2nc3ccccc3[nH]2)c1	16*	1	2.6*	15*	3	1	6.7*	19*	1
COc1ccc2cc(-c3nc4ccccc4n3C)c(=O)oc2c1	16*	3	0	6.8*	4.1*	1	6	11*	0
CCOC(=O)Cn1cc(CN2C(C(=O)OC)CN(Cc3ccc(C)cc3)CCS2(=O)=O)nn1 (stereo not drawn)	-3	/	-1	2	0	/	/	/	/
CNC(=S)Nc1ccc2[nH]c(=O)[nH]c2c1	-1	0	-1	-1	0	/	/	/	/
Cc1[nH]c2ccccc2c1/C=C/c1nc2ccccc2c(=O)[nH]1	14*	2	0	6.9*	4.4*	1	5.8*	18*	1
Cc1nn(-c2ccc3ccccc3c2)c(=O)c2ccccc12	16*	2	1.7*	12*	2	1	8.5*	15*	1
O=C(Nc1ncccc1Cl)c1cc2ccccc2o1	16*	2	1	7.3*	2	1	6.2*	18*	1
Cc1ccc(SCC(=O)NCCc2ccc(F)cc2)cc1	-1	-2	-2	0	0	/	/	/	/
O=C(Nc1ccc(Br)cc1F)c1ccc2nsnc2c1	5	1	0	3	1	/	/	/	/
O=C(CSc1nnc(-c2cccs2)o1)Nc1cccc2ccccc12	-1	/	-2	-1	-2	/	/	/	/
COc1ccc(N=c2oc3ccc(OC)cc3cc2-c2nc3ccccc3[nH]2)cc1	15*	2	2.5*	6.7*	2	0	5	10*	0
